Results filed as inconclusive are left out. Activity calls are given as the source filed them. Calls come from the whole dose curve; as a rule, active = well fitted cell-killing curve with a large enough effect; inconclusive = small, poorly fitted or top-dose-only effect, or effect the other way; inactive = no such curve, though single readings can be large or run the other way.
Potency is the fitted concentration of half-maximal effect.

This test is described as follows: Quantitative High-Throughput drug screen in 47 multiple myeloma cell lines against the NCATS MIPE library collection: XG6_PLB cell viability assay (AID 1919865). Note: nearly all actives have a fitted effect of over 40% in size. Conditions: XG6 myeloma viability, CellTiter-Glo ATP luminescence, 48 h; series mostly up to 45.8 µM; viability (% of control): at the top concentration. From the text:
PI: Beverly A. Mock Ph.D.
Laboratory of Cancer Biology and Genetics,
Center for Cancer Research, National Cancer Institute,
National Institute of Health, Bethesda, Maryland
Drug resistance and disease progression are common in multiple myeloma (MM) patients, underscoring the need for new therapeutic combinations. […] We hypothesized that effective combinations would reduce MYC expression and enhance p16 activity. […] These preclinical data identify potentially useful drug combinations for evaluation in drug-resistant MM and reveal potential mechanisms of combined drug sensitivity.
Described herein is the primary MIPE qHTS used to cherrypick compounds. Validated compounds were then further tested for potential synergistic activiy.
[1] Peat TJ, Gaikwad SM, Dubois W, Gyabaah-Kessie N, Zhang S, Gorjifard S, Phyo Z, Andres M, Hughitt VK, Simpson RM, Miller MA, Girvin AT, Taylor A, Williams D, D'Antonio N, Zhang Y, Rajagopalan A, Flietner E, Wilson K, Zhang X, Shinn P, Klumpp-Thomas C, McKnight C, Itkin Z, Chen L, Kazandijian D, Zhang J, Michalowski AM, Simmons JK, Keats J, Thomas CJ, Mock BA. Drug combinations identified by high-throughput screening promote cell cycle transition and upregulate Smad pathways in myeloma. Cancer Lett. 2023 Aug 1;568:216284. doi: 10.1016/j.canlet.2023.216284. Epub 2023 Jun 24. PMID: 37356470; PMCID: PMC10408729.
SEQUENCE No. (e.g., 1, 2, 3, etc.); […] (e.g., Cells, Incubation, Reagent, etc.); VALUE and DESCRIPTION.
1; Cells; 5 uL; white, solid bottom 1536-well Greiner assay plate.
2; Compounds; 23 nL; Kalypsis pin tool (Wako USA) equipped with a 1536-well pin head to transfer to the assay plates.
3; Incubation; 48 hours; 37C incubation.
4; Reagent;5uL; CellTiter Glo (Promega).
5; Detector; 425V; Luminescence; Viewlux PerkinElmer.
NOTES (numbers refer to Sequence numbers above)
1. The cell-based screening methods employed in this study were like those previously published. Briefly, the corresponding myeloma cell lines were screened in 1,536-well plates with 500 cells, 5-uL per well for inhibition of cell viability (assessed by measuring ATP levels with CellTiterGlo).
2. NCATS MIPE 4.0 library of approved and investigational drugs were added using the Kalypsis pin tool. Wells treated with DMSO only for 100% viability and media only for 0% viability were used as controls.
3. The assay plates were covered and incubated for 48 hours in a 37C, 5% CO2 incubator with controlled humidity.
4. After 48 hours, CellTilter-GloTM luminescent substrate mix (Promega) reagent was added to the assay plate and plates we incubated for 5 min at room temperature.
5. Signal was measured as median relative luminescence units on a ViewLux (PerkinElmer) multiplate reader.
[1] Heske CM, Davis MI, Baumgart JT, Wilson K, Gormally MV, Chen L, Zhang X, Ceribelli M, Duveau DY, Guha R, Ferrer M, Arnaldez FI, Ji J, Tran HL, Zhang Y, Mendoza A, Helman LJ, Thomas CJ. Matrix Screen Identifies Synergistic Combination of PARP Inhibitors and Nicotinamide Phosphoribosyltransferase (NAMPT) Inhibitors in Ewing Sarcoma. Clin Cancer Res. 2017 Dec 1;23(23):7301-7311. doi: 10.1158/1078-0432.CCR-17-1121. Epub 2017 Sep 12. PMID: 28899971; PMCID: PMC6636827.
As for `CN1C(=O)CCS(=O)(=O)C1c1ccc(Cl)cc1` (stereo unspecified), the Potency is 18.7 µM (active).

Take `CC(C)c1cccc(C(C)C)c1O`: the “viability (% of control)” value was 126% (inactive).

For the compound `O=P1(N(CCCl)CCCl)NCCCO1` (stereo unspecified), the “viability (% of control)” value was 107% (inactive).

On to `C[C@]12CC[C@@H]3c4ccc(OC(=O)N(CCCl)CCCl)cc4CC[C@H]3[C@@H]1CC[C@@H]2OP(=O)(O)O`, for which the “viability (% of control)” value was 103% (inactive).

For the compound `C[C@]12CC[C@H]3[C@@H](CC[C@@]45O[C@H]4C(O)=C(C#N)C[C@]35C)[C@H]1CC[C@H]2O`, the “viability (% of control)” value was 107% (inactive).

As for `O=C(O)CCCc1ccc(N(CCCl)CCCl)cc1`, the Potency was 11.8 µM (active).

Regarding `CC(NC(C)(C)C)C(=O)c1cccc(Cl)c1` (stereo unspecified), the “viability (% of control)” value was 108% (inactive).

Regarding `CC(C)C[C@H](CN)CC(=O)O`, the “viability (% of control)” value is 127% (inactive).

As for `C[C@](O)(CS(=O)(=O)c1ccc(F)cc1)C(=O)Nc1ccc(C#N)c(C(F)(F)F)c1`, the Potency was 0.148 µM (active).

On to `CCC1(c2ccc(N)cc2)CCC(=O)NC1=O` (stereo unspecified), for which the “viability (% of control)” value was 113% (inactive).

As for `CN1C(=O)COc2c(C(=O)NC3CN4CCC3CC4)cc(Cl)cc21` (stereo unspecified), the “viability (% of control)” value is 116% (inactive).
